Screens from PubChem.
CRFR2-BP antag – CRF-BP/CRF-R2 complex antagonism | HEK293 CRF-R2/CRF-BP, CRF-induced calcium fluorescence | inhibition, % at 11.8 µM | hit rate 0.59% among 350,000;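 active = inhibition of the ligand-induced calcium signal above about 50% at the single tested concentration, limit read from the data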
cardiac RTF act – increases calcium sensitivity of human cardiac regulated thin filaments; P19429+P45379; IANBD-labeled TnC RTF fluorescence at EC20 calcium; 0% EC20 calcium, 100% full calcium; activation, % at 7.2 µM; hit rate 0.24% among 340,000; AID 493008;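 active = activation above the mean over all tested compounds plus 3 SD, cut at about 30% in these data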;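 also: rise in fluorescence read as greater calcium sensitivity of cardiac thin filaments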
CRFBP-R2 agonist – CRF-BP/CRF-R2 complex agonism | hit rate 0.46% among 350,000 | HEK293 CRF-R2/CRF-BP, calcium dye fluorescence (FLIPR); percent of saturating CRF peptide response | AID 588473 | activation, % at 13.2 µM;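 active = activation of at least 50%, plus an integration ratio under a set limit after plate pattern correction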;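 also: plate controls were neutral control wells without compound for no effect and CRF at EC100 for full effect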
RTF Ca sens inh – cardiac RTF calcium desensitization | IANBD-labeled cardiac RTF, Ca2+ fluorescence | inhibition, % at 7.15 µM | hit rate 0.12% among 340,000 | AID 493244;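 active = inhibition above the mean inhibition of all tested compounds plus 3 SD, cut at about 17% in these data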;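 also: assay run at fixed EC70 calcium of 1.6 mM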
Myeloid diff MLP – myeloid differentiation induction; ER-HoxA9 myeloid progenitors, lysozyme-GFP differentiation, flow cytometry; calls only at 10 µM; hit rate 1% among 360,000; AID 624256;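 active = normalized GFP-positive differentiation at or above the plate's own cutoff, the solvent-only control mean plus 3 SD; inconclusive = no clear call, values can overlap the other calls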;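 also: cells exposed to compound for four days before flow analysis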
Active calls of the source: *; i = inactive; ? = inconclusive; nt = no result shown; + = active, no number; ! = a repeat was not active. Compounds with a hit are over-represented: about 2.2% of the library has one in this group of screens.

SMILES	CRFR2-BP antag	cardiac RTF act	CRFBP-R2 agonist	RTF Ca sens inh	Myeloid diff MLP
CC(C)n1cc(/C=C/c2cc[n+](C)cc2)c2ccccc21	-42	344*	58*	-475	?
COC(=O)C1=C(C)N(Cc2ccccc2)C(=S)N[C@H]1c1cccc(F)c1	55*	-9	0	1	i
CC1CC(C)CN(C(=O)CSc2nnc(N)s2)C1 (stereo not drawn)	-2	-3	-2	-2	i
O=C(CC1CCCC1)N1CCN(S(=O)(=O)c2ccccc2)CC1	-7	33*	0	-125	+
CCOC(=O)C1Nc2ccc(Br)cc2C2C=CCC12 (stereo not drawn)	-6	-4	-1	-3	i
Nc1cc(OC(=O)c2ccco2)nn1S(=O)(=O)c1ccc(F)cc1	58*	-6	-1	3	i
O=C(O)CC1(CC(=O)Nc2ccc3sccc3c2)CCCCC1	-4	nt	-1	nt	i
COC(=O)C1C2CC3c4[nH]c5cc(OC)ccc5c4CCN3CC2CC(OC2CCCCO2)C1OC (stereo not drawn)	-17	nt	5	nt	+
NNc1nc2c(-c3ccc(F)cc3)nnn2c2ccccc12	-10	2	-1	-2	+
Cc1ccc(-c2noc(CN(C(=O)CCCN3C(=O)c4ccccc4C3=O)C(C)C)n2)cc1	-16	-5	3	7	i
COc1ccc(C2=NNC(c3ccco3)=Nc3ccc(F)cc32)cc1	54*	2	-2	-6	i
COc1ccc(OC(=O)c2ccc(Cl)cc2)c(C(C)=O)c1	52*	1	0	-22	i
CC1(C)Cc2ccccc2-c2c1c(=O)n(Cc1ccccc1)c1nnnn21	61*	2	-1	-8	i
CC(=O)c1cc(C(=O)N2CCc3c([nH]c4ccccc34)C2C2CCCCC2)[nH]n1 (stereo not drawn)	-17	-2	0	5	+
C/C(=N\Nc1ccccc1Cl)c1ccc(-n2ccnc2)cc1	1	-7	-1	4	+
CSc1nnc(C)c(/C=C/Nc2ccc(C)cc2)n1	-145	6	105*	-14	i
CCN(CC)C(=O)Cn1c(=O)n(C)c2ccccc21	-1	1	-1	-5	i
C=CC[C@@H](CC(=O)N(CCO)Cc1ccccc1)C(=O)N[C@@H](COC(=O)[C@@H](CC=C)Cc1ccc(F)cc1)Cc1c[nH]c2ccccc12	10	6	-1	3	i
Clc1ccc(CSc2nnc(-c3c[nH]c4ccccc34)o2)cc1	3	-8	3	-3	i
N#CCc1ccc(OCCCN2CCC(C(O)(c3ccccc3)c3ccccc3)CC2)cc1	nt	nt	nt	nt	i
CCN(CC)c1ccc2cc(C(=O)Nc3ccccn3)c(=O)oc2c1	-206	53*	263*	-32	i
CCC1(CC)NC(=O)N(CC(=O)Nc2ccc(C)cc2C)C1=O	-5	-2	-3	-2	i
Cc1ccc(N2C(=O)C3C4C=CC(C4)C3C2=O)cc1C (stereo not drawn)	1	5	0	-7	i
Cc1ccc(NC(=O)c2nc3nccc(C)n3n2)cc1S(=O)(=O)N1CCCCC1	3	-4	-1	-2	i
O=C(O)c1cn(-c2ccc(F)cc2)c2cc(Cl)c(F)cc2c1=O	-11	3	0	4	nt
SMILES	CRFR2-BP antag	cardiac RTF act	CRFBP-R2 agonist	RTF Ca sens inh	Myeloid diff MLP
Cc1ccc(S(=O)(=O)c2nnn3c2nc(N2CCOCC2)c2ccccc23)cc1	43	-3	0	1	i
N#CC1=C(N)OC2=C(CC/C2=C\c2ccccc2Cl)C1c1ccccc1Cl (stereo not drawn)	-86	38*	91*	-37	i
Cc1ccc(NS(=O)(=O)c2cc(-c3n[nH]c(=O)c4ccccc34)ccc2C)cc1	-15	5	4	11	+
CC1(C(=O)Nc2cccc(OC(F)(F)F)c2)Cc2c(-c3ccc4c(c3)OCO4)ccnc2O1 (stereo not drawn)	nt	nt	nt	nt	i
O=C(COC(=O)c1ccccc1C(=O)N1CCN(c2ccccc2)CC1)Nc1ccccc1	-13	3	-1	-15	i
CCCCCCCCCCCCCCCC[n+]1cccc(C(=O)N(CC)CC)c1	12	-7	104*!	1	i
